Where a name gives a salt, the structure may show the parent alone. The full ranking holds about 2,000 compounds; the median of “fractional viability relative to vehicle” is about 0.92, and the lowest 2% start at about 0.11. Shown is part of a subset that was picked to be rich in the lowest values.
Tested on: TYKNU
Test: fractional viability relative to vehicle; TYKNU is a high-grade serous ovarian cancer line; higher = less growth inhibition
Details: 72 h, genotype: OPA1 knockout (sgOPA1 #2)
Outline: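 TYKNU control cells or lentiCRISPRv2 knockout derivatives were seeded at 500 cells per well into drug-stamped 384-well plates holding a ~2100-compound library at 2 or 10 μM, in duplicate. Cells were grown at 37 °C in 5% CO2 in RPMI 1640 with 10% FBS, and drug treatment lasted 72 h. Viability was read by Cell Titer Glo luminescence. Duplicate treatment wells were averaged and normalised to duplicate control wells from the same plate position.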

Structure (SMILES) | fractional viability (2uM) | fractional viability (10uM)
O=C(CCCCCCC(=O)Nc1ccc([C@H]2O[C@@H](CSc3nc(-c4ccccc4)c(-c4ccccc4)o3)C[C@@H](c3ccc(CO)cc3)O2)cc1)NO [Tubacin] | 1.06 | 0.628
C=CCc1ccc(O)c(-c2ccc(O)c(CC=C)c2)c1 [Honokiol] | 0.957 | 1.01
Cc1ccc(CNc2ncnc3ccc(-c4ccc(CO)o4)cc23)o1 | 0.989 | 1.02
CN1CCC(CNc2ccc3ncc(-c4cccc(OC(F)(F)F)c4)n3n2)CC1 [SGI-1776 free base] | 0.888 | 0.107
C=C1C(=O)O[C@@H]2/C=C(\C)CC/C=C(\C)CC[C@@H]12 [Costunolide] | 1.15 | 0.522
NC[C@@](O)(c1ccc(Cl)cc1)c1ccc(-c2cn[nH]c2)cc1 | 0.858 | 0.87
Cn1cc(CNCC2CCN(c3ncc(C(=O)NO)cn3)CC2)c2ccccc21 | 0.224 | 0.19
CCCCc1oc2ccccc2c1C(=O)c1cc(I)c(OCCN(CC)CC)c(I)c1 [Amiodarone HCl] | 0.994 | 0.867
CN1CCN(C(=O)c2cc3cc(Cl)ccc3[nH]2)CC1 | 1.08 | 1.08
COc1cc2nc(N3CCN(C(=O)C4COc5ccccc5O4)CC3)nc(N)c2cc1OC (stereo not drawn) [Doxazosin Mesylate] | 1.1 | 1.22
O=C(NO)c1cccc(C(=O)NCCc2ccccc2)c1 | 0.926 | 0.933
COc1cc(/C=C/C(=O)N2CCC=CC2=O)cc(OC)c1OC [Piperlongumine] | 0.31 | 0.085
C=CCNC1=C2C[C@@H](C)C[C@H](OC)[C@H](O)[C@@H](C)/C=C(\C)[C@H](OC(N)=O)[C@@H](OC)/C=C\C=C(/C)C(=O)NC(=CC1=O)C2=O [17-AAG (Tanespimycin)] | 0.652 | 0.468
CC(C)C[C@H](NC(=O)CNC(=O)c1cc(Cl)ccc1Cl)B1OC(=O)C(CC(=O)O)(CC(=O)O)O1 | 0.335 | 0.299
Oc1ccc(-c2nc(-c3ccc(F)cc3)c(-c3ccncc3)[nH]2)cc1 | 1.48 | 1.09
CNC(=O)c1cc(Oc2ccc3nc(N[C@@H]4CCCC[C@H]4O)sc3c2)ccn1 | 0.831 | 0.74
OCCn1cc(-c2ccc3c(c2)CC/C3=N\O)c(-c2ccncc2)n1 | 1.14 | 0.942
Nc1cccc(S(=O)(=O)N2CCCN(S(=O)(=O)c3ccc4c(c3)OCCO4)CC2)c1 | 0.783 | 0.849
O=C(/C=C/c1ccc2ccccc2n1)c1ccncc1 | 0.472 | 0.11
CC(C)C[C@@H]1NC(=O)[C@@H](C(C)C)NC(=O)[C@@H]2CCCN2C(=O)[C@@H](CC(=O)O)NC(=O)[C@@H](Cc2c[nH]c3ccccc23)NC1=O | 0.722 | 0.866
c1nc2c(NC3CCCCC3)nc(Nc3ccc(N4CCOCC4)cc3)nc2[nH]1 [Reversine] | 0.571 | 0.342
C=CC(=O)Nc1cc(Nc2nccc(-c3cn(C)c4ccccc34)n2)c(OC)cc1N(C)CCN(C)C | 0.766 | 0.0725
CCC[C@H](Nc1nc(-c2ccc(NC(=O)NCC)c(OC)c2)ncc1C)c1cccnc1 [CYT997 (Lexibulin)] | 0.378 | 0.361

Structure (SMILES) | fractional viability (2uM) | fractional viability (10uM)
C[C@@]1(c2cc(-c3cncnc3)c(F)cc2F)CCSC(N)=N1 | 1.12 | 0.948
O=C(c1ccc(OCCCc2c[nH]cn2)cc1)C1CC1 [Ciproxifan] | 1.1 | 0.986
CCN1CCN(Cc2ccc(C(=O)Nc3ccc(C)c(Oc4ccc5c(c4)CC(=O)N5)c3)cc2C(F)(F)F)CC1 | 0.782 | 0.462
CN1CCN(c2ccc(C(=O)Nc3n[nH]c4ccc(Cc5cc(F)cc(F)c5)cc34)c(NC3CCOCC3)c2)CC1 [Entrectinib (RXDX-101)] | 0.712 | 0.113
Cn1nnc(-c2ccc3c(c2)[nH]c2nc(Cc4ccccc4)nc(NC4CCC(N)CC4)c23)n1 (configuration not stated) | 1.01 | 0.765
C=C1C(=O)O[C@H]2[C@H]1CC/C(C)=C/CC[C@@]1(C)O[C@@H]21 [(-)-Parthenolide] | 0.557 | 0.0743
COc1ccc2c(c1)CCC1C2CCC2(C)C(NCCCCCCN3C(=O)C=CC3=O)CCC12 (configuration not stated) | 0.747 | 0.738
O=C(Nc1cccc(Cl)c1)c1ccccn1 | 1.19 | 1.02
COc1cc2nc(N3CCCC3)nc(NCCCCCN3CCCC3)c2cc1OC | 0.679 | 0.0949
CS(=O)(=O)c1ccc(-c2nnc(/C=C/c3nnc(-c4ccc(C#N)cc4)o3)n2-c2ccccc2Cl)nc1 | 1.11 | 1.03
Cc1ccc(C(=O)Nc2ccc(CN3CCN(C)CC3)c(C(F)(F)F)c2)cc1C#Cc1cnc2[nH]ncc2c1 | 0.589 | 0.115
Cc1ccc(S(=O)(=O)c2ccc([N+](=O)[O-])o2)cc1 | 0.0667 | 0.0291
Cc1cc(CS(=O)(=O)c2ccccc2)cc(OCc2ccc(CN3CCC[C@@H]3CO)cc2)c1 | 0.843 | 0.875
CC(C)NCC(O)COc1cccc2ccccc12 (configuration not stated) [Propranolol HCl] | 0.809 | 1.12
COc1ccc([C@H]2CNC(=O)C2)cc1OC1CCCC1 [S- (+)-Rolipram] | 1.2 | 1.04
O=C1C(=O)N(Cc2ccc(Cl)c(Cl)c2)c2ccccc21 [Apoptosis Activator 2] | 0.461 | 0.287
COc1ccc(CCNCc2ccc(OCc3ccc(Cl)nc3)c(OC)c2)cc1OC | 1.04 | 0.914
C[C@H](CCC(=O)NCCS(=O)(=O)O)[C@H]1CC[C@H]2[C@@H]3[C@@H](O)C[C@@H]4C[C@H](O)CC[C@]4(C)[C@H]3CC[C@]12C [Sodium Tauroursodeoxycholate (TUDC)] | 0.832 | 0.834
CC1(C)CC[C@]2(NC(=O)C(C)(F)F)CC[C@]3(C)[C@H](C(=O)C=C4[C@@]5(C)C=C(C#N)C(=O)C(C)(C)[C@@H]5CC[C@]43C)[C@@H]2C1 [Omaveloxolone (RTA-408)] | 0.166 | 0.0407
COc1cc2ncnc(Sc3nnc(C)s3)c2cc1OC | 0.789 | 0.16
CC(CNC(=O)c1cccnc1)NC(=O)c1cccnc1 (configuration not stated) [Nicaraven] | 0.886 | 0.93
Cc1cc(C)c(CNC(=O)c2cc(-c3ccc(N4CCN(C)CC4)nc3)cc3c2c(C)cn3C(C)C)c(=O)[nH]1 | 0.878 | 0.945
Cc1cc(Cn2cnc3c2CC(C(=O)O)N(C(=O)C(c2ccccc2)c2ccccc2)C3)ccc1N(C)C (configuration not stated) | 0.986 | 0.95

Reference: the supplement of paper PMC5919970
